# Source: the supplement of paper PMC10849652
# Targets with a hit are over-represented here; the source holds about 8,800 in all. About 0.5% of all pairs of compound and target were hits. Unmarked numbers belong to inactive results.
# Legend:
# Assay in all cases: log2 fold change, soluble protein after heating vs DMSO (PISA); higher = thermal stabilisation; K562 lysate, 10 uM; active = over 0.2 and 3.5 SD of the protein, either way, in both replicates (recomputed)
# alvocidib = compound: CN1CC[C@H](c2c(O)cc(O)c3c(=O)cc(-c4ccccc4Cl)oc23)[C@H](O)C1 [alvocidib]
# Procedure, shortened: (§1)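 Pellets of K562 cells were dounce-homogenised in PBS pH 7.4 with 1 mM MgCl2, and the crude extract was held at 1 mg/mL protein for a 30 min treatment with 10 μM compound. Aliquots were heated for 3 min over 48°C-58°C and pooled before NP-40 was added to 0.5% at 4°C. The supernatant from 21,000xg for 90 min was quantified by TMTpro 16plex LC-MS/MS with channel sums equalised. Values are reported from duplicates as log-two fold change in thermal stability relative to solvent controls.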
# Tubastatin A = compound: CN1CCc2c(c3ccccc3n2Cc2ccc(C(=O)NO)cc2)C1 [Tubastatin A]
# Procedure, shortened: as §1
# [1] = compound: CNC(=O)C1=CC=CC=C1NC2=NC(=NC=C2Cl)NC3=C(C=C(C=C3)N4CCOCC4)OC
# Procedure, shortened: as §1
# defactinib = compound: CNC(=O)c1ccc(Nc2ncc(C(F)(F)F)c(NCc3nccnc3N(C)S(C)(=O)=O)n2)cc1 [defactinib]
# Procedure, shortened: as §1
# encorafenib = compound: COC(=O)N[C@@H](C)CNc1nccc(-c2cn(C(C)C)nc2-c2cc(Cl)cc(NS(C)(=O)=O)c2F)n1 [encorafenib]
# Procedure, shortened: as §1
# [2] = compound: COC(=O)[C@H](CCSC)NC(=O)C1=C(C=C(C=C1)NC[C@H](CS)N)C2=CC=CC=C2
# Procedure, shortened: as §1
# alisertib = compound: COc1cc(Nc2ncc3c(n2)-c2ccc(Cl)cc2C(c2c(F)cccc2OC)=NC3)ccc1C(=O)O [alisertib]
# Procedure, shortened: as §1
# [3] = compound: COc1cc2nc(-c3cc(F)ccc3O)nc(N[C@@H]3CNC[C@H]3C(C)(C)O)c2cc1OC
# Procedure, shortened: as §1
# gefitinib = compound: COc1cc2ncnc(Nc3ccc(F)c(Cl)c3)c2cc1OCCCN1CCOCC1 [gefitinib]
# Procedure, shortened: as §1
# lapatinib = compound: CS(=O)(=O)CCNCc1ccc(-c2ccc3ncnc(Nc4ccc(OCc5cccc(F)c5)c(Cl)c4)c3c2)o1 [lapatinib]
# Procedure, shortened: as §1
# crizotinib = compound: C[C@@H](Oc1cc(-c2cnn(C3CCNCC3)c2)cnc1N)c1c(Cl)ccc(F)c1Cl [crizotinib]
# Procedure, shortened: as §1
# [4] = compound: C[C@H](C1=CC=C(C=C1)C(=O)NC2=C3C=CNC3=NC=C2)N
# Procedure, shortened: as §1
# gandotinib = compound: Cc1cc(Nc2cc(CN3CCOCC3)c3nc(C)c(Cc4ccc(Cl)cc4F)n3n2)n[nH]1 [gandotinib]
# Procedure, shortened: as §1
# tozasertib = compound: Cc1cc(Nc2cc(N3CCN(C)CC3)nc(Sc3ccc(NC(=O)C4CC4)cc3)n2)n[nH]1 [tozasertib]
# Procedure, shortened: as §1
# doramapimod = compound: Cc1ccc(-n2nc(C(C)(C)C)cc2NC(=O)Nc2ccc(OCCN3CCOCC3)c3ccccc23)cc1 [doramapimod]
# Procedure, shortened: as §1
# [5] = compound: Cc1cccc(CC(=O)N2CCc3c2ccc(-c2cn(C)c4ncnc(N)c24)c3F)n1
# Procedure, shortened: as §1
# pictilisib = compound: CS(=O)(=O)N1CCN(Cc2cc3nc(-c4cccc5[nH]ncc45)nc(N4CCOCC4)c3s2)CC1 [pictilisib]
# Procedure, shortened: as §1
# bafetinib = compound: Cc1ccc(NC(=O)c2ccc(CN3CC[C@H](N(C)C)C3)c(C(F)(F)F)c2)cc1Nc1nccc(-c2cncnc2)n1 [bafetinib]
# Procedure, shortened: as §1
# [6] = compound: CNc1nc(-c2ccc3c(N)n[nH]c3c2)cc(N2C[C@@H](C(=O)NC3CCCCC3)CC[C@H]2C)n1
# Procedure, shortened: as §1
# duvelisib = compound: C[C@H](Nc1ncnc2nc[nH]c12)c1cc2cccc(Cl)c2c(=O)n1-c1ccccc1 [duvelisib]
# Procedure, shortened: as §1
# Sequence of UniProt O60225 (O60225 whole entry, looked up): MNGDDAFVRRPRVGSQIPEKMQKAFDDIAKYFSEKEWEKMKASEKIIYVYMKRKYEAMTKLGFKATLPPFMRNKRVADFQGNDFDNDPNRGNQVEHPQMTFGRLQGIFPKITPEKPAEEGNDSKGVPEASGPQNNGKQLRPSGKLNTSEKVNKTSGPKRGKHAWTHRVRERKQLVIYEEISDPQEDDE
# Sequence of UniProt Q9H2V7 (Q9H2V7 whole entry, looked up): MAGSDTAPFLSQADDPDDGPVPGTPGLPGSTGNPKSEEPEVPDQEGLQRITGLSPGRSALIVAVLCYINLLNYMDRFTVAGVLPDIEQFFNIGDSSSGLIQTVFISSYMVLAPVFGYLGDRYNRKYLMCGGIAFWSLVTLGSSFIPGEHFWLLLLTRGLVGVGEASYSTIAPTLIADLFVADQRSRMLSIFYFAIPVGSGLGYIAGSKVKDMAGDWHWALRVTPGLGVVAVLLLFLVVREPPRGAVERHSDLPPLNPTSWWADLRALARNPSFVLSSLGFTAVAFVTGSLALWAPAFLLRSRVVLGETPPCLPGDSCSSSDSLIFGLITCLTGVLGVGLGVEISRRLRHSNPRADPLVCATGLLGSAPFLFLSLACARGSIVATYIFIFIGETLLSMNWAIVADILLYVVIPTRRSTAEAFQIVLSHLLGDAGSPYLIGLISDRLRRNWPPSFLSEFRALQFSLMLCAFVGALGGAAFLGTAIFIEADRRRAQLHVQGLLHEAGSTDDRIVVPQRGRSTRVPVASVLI
# Sequence of UniProt P53985 (P53985 whole entry, looked up): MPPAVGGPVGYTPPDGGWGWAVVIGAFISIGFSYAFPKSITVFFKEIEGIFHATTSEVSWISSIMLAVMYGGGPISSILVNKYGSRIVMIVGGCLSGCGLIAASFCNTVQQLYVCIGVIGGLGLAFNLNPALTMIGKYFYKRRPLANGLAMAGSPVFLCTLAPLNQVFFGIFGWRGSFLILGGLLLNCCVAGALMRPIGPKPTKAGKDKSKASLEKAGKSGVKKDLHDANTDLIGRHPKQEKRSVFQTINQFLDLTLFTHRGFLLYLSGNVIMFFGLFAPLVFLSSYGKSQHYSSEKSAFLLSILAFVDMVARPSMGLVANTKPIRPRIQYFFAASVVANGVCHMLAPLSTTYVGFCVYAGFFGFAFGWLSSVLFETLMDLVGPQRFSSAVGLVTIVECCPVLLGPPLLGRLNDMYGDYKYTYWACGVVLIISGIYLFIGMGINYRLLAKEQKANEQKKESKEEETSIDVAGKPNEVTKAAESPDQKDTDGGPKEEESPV
# Sequence of UniProt P10124 (P10124 whole entry, looked up): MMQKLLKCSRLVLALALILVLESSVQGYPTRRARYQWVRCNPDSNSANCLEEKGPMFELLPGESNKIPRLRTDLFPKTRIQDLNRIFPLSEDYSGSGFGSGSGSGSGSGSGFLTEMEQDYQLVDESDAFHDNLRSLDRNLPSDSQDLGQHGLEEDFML
# Sequence of UniProt Q9Y2D2 (Q9Y2D2 whole entry, looked up): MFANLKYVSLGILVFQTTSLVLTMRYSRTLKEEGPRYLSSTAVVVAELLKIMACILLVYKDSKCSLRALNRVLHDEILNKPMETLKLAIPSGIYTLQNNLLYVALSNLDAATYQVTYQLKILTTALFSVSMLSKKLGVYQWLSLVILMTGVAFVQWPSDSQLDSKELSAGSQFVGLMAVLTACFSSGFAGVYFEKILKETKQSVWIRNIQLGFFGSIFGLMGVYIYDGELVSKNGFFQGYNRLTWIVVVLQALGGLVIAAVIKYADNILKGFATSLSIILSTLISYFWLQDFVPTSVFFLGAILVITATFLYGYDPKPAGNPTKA
# Sequence of UniProt Q9NP59 (Q9NP59 whole entry, looked up): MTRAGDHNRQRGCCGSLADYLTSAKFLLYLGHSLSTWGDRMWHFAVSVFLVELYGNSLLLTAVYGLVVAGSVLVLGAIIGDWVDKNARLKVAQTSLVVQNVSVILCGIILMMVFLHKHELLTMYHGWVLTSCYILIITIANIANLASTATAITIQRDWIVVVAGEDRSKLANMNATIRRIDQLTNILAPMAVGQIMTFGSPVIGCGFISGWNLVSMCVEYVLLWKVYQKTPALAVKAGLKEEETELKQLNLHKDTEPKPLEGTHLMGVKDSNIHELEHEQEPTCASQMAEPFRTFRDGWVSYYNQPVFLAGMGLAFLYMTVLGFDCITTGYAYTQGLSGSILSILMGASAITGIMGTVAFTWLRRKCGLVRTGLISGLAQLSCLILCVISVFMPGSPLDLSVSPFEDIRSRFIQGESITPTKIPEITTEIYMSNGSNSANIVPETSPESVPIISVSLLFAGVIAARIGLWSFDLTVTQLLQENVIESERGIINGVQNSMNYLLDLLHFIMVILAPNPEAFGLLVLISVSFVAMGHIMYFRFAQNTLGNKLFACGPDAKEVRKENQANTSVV
# Sequence of UniProt Q8TCT8 (Q8TCT8 whole entry, looked up): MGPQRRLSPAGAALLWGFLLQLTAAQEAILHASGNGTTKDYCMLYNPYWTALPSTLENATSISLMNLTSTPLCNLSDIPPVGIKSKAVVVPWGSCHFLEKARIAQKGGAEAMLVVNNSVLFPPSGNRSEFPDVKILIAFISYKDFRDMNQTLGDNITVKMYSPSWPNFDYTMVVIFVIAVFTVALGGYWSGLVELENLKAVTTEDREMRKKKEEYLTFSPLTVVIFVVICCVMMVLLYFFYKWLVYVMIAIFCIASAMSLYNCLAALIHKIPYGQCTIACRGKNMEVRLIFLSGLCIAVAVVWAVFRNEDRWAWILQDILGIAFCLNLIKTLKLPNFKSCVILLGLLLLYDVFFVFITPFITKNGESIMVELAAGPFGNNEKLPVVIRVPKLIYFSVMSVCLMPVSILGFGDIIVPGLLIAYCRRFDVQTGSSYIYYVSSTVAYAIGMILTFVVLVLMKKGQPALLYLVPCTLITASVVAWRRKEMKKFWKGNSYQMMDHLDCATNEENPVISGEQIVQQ
# Sequence of UniProt O95149 (O95149 whole entry, looked up): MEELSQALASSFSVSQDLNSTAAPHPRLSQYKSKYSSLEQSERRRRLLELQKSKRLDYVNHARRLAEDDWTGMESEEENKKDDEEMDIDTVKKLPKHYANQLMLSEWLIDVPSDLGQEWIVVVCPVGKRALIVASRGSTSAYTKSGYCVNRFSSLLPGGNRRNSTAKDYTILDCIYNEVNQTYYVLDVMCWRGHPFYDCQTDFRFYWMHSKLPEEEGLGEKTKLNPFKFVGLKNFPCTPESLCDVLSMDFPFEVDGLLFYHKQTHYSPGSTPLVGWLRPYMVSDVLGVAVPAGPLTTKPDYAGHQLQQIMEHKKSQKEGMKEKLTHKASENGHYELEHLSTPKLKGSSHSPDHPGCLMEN
Target,log2 fold change (alvocidib),log2 fold change (Tubastatin A),log2 fold change [1],log2 fold change (defactinib),log2 fold change (encorafenib),log2 fold change [2],log2 fold change (alisertib),log2 fold change [3],log2 fold change (gefitinib),log2 fold change (lapatinib),log2 fold change (crizotinib),log2 fold change [4],log2 fold change (gandotinib),log2 fold change (tozasertib),log2 fold change (doramapimod),log2 fold change [5],log2 fold change (pictilisib),log2 fold change (bafetinib),log2 fold change [6],log2 fold change (duvelisib)
SLC35A3 isoform 2 (UniProt Q9Y2D2),-0.406,-0.079,0.016,0.069,0.067,-0.019,0.069,-0.019,0.198,-0.097,-0.267,-1.02 (active),0.215,0.032,0.095,0.332,,,,
SNUPN (UniProt O95149),0.012,0.028,-0.173,-0.066,0.006,0.155,-0.007,-0.009,0.076,0.026,-0.03,-0.009,-0.036,0.023,-0.002,0.006,-0.083,-0.061,,
SPNS1 (UniProt Q9H2V7),-0.118,0.034,0.06,0.095,0.019,-0.031,0.047,0.019,-0.015,0.025,-0.004,-0.042,0.032,-0.073,0.014,0.052,-0.038,-0.054,-0.03,0.04
SLC40A1 (UniProt Q9NP59),0.002,0.145,-0.05,0.087,0.013,-0.072,0.018,0.039,-0.01,-0.019,0.111,-0.164,0.054,-0.035,-0.056,0.018,,,-0.029,0.099
SSX5 isoform 2 (UniProt O60225),-0.096,-0.015,0.038,-0.026,-0.082,-0.271,-0.172,-0.002,0.005,0.042,,-0.476,0.092,0.085,,0.183,0.082,-0.04,,
SRGN (UniProt P10124),-0.509 (active),0.027,0.048,0.175,0.014,-0.055,,0.026,,0.016,-0.054,-0.046,-0.097,0.008,-0.071,0.192,-0.181,-0.17,0.065,0.019
SLC16A1 (UniProt P53985),-0.133,-0.012,0.042,-0.007,-0.016,-0.059,0.045,0.018,0.032,-0.009,0.006,-0.341 (active),0.22,-0.008,-0.017,0.246 (active),0.019,-0.041,0.024,-0.011
SPPL2A (UniProt Q8TCT8),0.013,0.107,0.103,-0.054,0.124,-0.063,,0.099,,-0.002,-0.127,-0.302,-0.093,0.082,-0.032,0.1,-0.059,-0.127,,
